# Compounds with a hit are over-represented: about 10% of the library has one in this group of screens.
# FLuc inh: blocks purified firefly luciferase enzyme activity | P08659 | purified P. pyralis luciferase, luminescence, biochemical | Potency, µM (titrated, usually from 115 µM), hits mostly inhibitors | hit rate 2.5% among 76,000; also: nearly all actives have a fitted effect of over 65% in size
# Target sequence (P08659 whole entry, looked up): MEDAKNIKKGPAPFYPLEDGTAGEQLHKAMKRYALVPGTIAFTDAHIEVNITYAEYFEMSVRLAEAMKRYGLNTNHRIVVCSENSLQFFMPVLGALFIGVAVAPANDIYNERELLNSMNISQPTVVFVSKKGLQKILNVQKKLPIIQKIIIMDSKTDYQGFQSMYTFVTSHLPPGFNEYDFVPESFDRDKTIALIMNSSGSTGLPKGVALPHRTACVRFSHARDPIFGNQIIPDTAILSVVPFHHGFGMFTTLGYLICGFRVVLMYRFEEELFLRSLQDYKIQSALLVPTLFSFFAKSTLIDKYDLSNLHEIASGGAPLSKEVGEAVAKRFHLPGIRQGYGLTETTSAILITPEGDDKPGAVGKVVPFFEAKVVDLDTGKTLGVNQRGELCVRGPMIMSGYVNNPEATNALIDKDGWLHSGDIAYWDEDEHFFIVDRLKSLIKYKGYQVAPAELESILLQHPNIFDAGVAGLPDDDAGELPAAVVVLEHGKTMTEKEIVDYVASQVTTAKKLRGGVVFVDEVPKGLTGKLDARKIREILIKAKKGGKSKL
#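 Cell-free enzyme assay, 10nM P. pyralis luciferase, luciferin and ATP each at 10uM. Inhibition profiled over a 6-point titration, read as luminescence.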
# GPT2 inhibitor: GPT2 alanine aminotransferase inhibition | Recombinant GPT2, coupled pyruvate oxidase/HRP Amplex Red fluorescence | Q8TD30 | Potency, µM (highest dose often 57.7 µM), inactives show top-dose activity change, negative = inhibition, usual class: inhibitors | hit rate 0.25% among 100,000; also: nearly all actives have a fitted effect of over 60% in size
#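 Recombinant GPT2 (10ng/uL) with 250uM a-KG and 2mM L-alanine, 30 min at room temperature, in HEPES pH 7.5 buffer. Pyruvate detected by pyruvate oxidase/HRP/Amplex Red fluorescence after 30 min in the dark; AOA (50uM) as positive control.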
# NPR1 antag: antagonists of human natriuretic peptide receptor Npr1; P16066; HEK293 hNpr1 GloSensor cGMP, ANP-stimulated luminescence; Potency, µM (titrated, usually from 46.3 µM), for inactives: at the top dose activity change, negative = inhibition, hits mostly inhibitors; hit rate 1.6% among 76,000; AID 1347048; calls by dose curve; also: nearly all actives have a fitted effect of over 60% in size
#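 Compound pre-incubated 30 min at room temperature on GloSensor-loaded HEK293 cells stably carrying hNpr1 and the pGS-40F cGMP biosensor. Stimulation uses hNppA at 0.1 nM final; luminescence is taken at baseline and 20 min post-agonist.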
# 3T3 cytotox: NIH 3T3 cell cytotoxicity | Potency, µM (highest dose often 96.7 µM), for the others: at the top dose activity change, negative = cytotoxicity, most hits filed as inhibitors | hit rate 4.3% among 94,000 | NIH 3T3 viability, CellTiter-Glo ATP luminescence, 48-72 h | AID 1345082; also: nearly all actives have a fitted effect of over 55% in size
#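 Cells were seeded at 400 per well, treated with pin-transferred compound, and kept 48 or 72 hr at 37 °C before CellTiter-Glo addition and luminescence imaging of cellular ATP.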
# HEK cytotox: kills HEK 293 cells; HEK 293 viability, ATP luminescence (CellTiter-Glo), 48-72 h; Potency, µM (top dose mostly 115 µM), without a hit: at the top dose activity change, negative = cytotoxicity, usual class: inhibitors; hit rate 6.6% among 94,000; also: nearly all actives have a fitted effect of over 60% in size
#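 ATP-coupled CellTiter-Glo luminescence served as viability read-out, recorded 10 min after reagent addition at room temperature. HEK 293 cells, 250 cells/well, had been incubated with pintool-transferred compound for 48 or 72 hr at 37 degree Celsius.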
# Numbers without * were called inactive; i = inactive; ? = inconclusive; / = no result given; [ ] = remark or other dose. Unless noted, calls follow the shape of the dose curve; as a rule, active = well fitted curve in the direction sought with a large enough effect; inconclusive = small, poorly fitted or top-dose-only effect, or another doubt; inactive = no such curve, though single readings can be large; an effect the other way counts as inactive or inconclusive. % is scaled to controls: 0 for no effect and ±100 for the full control effect; potency is read from the fitted curve at half-maximal effect.
SMILES,FLuc inh,GPT2 inhibitor,NPR1 antag,3T3 cytotox,HEK cytotox
Fc1ccc(CN2Cc3[nH]cnc3C[C@H]2c2nc(-c3ccc(Cl)cc3)no2)cc1,i,-12.9%[88.5 µM],-19.9%[70.6 µM],50.1µM*,63.1µM*
COc1ccc(Nc2ccnc(N3CCC(NC(=O)c4cccc(Cl)c4)CC3)n2)cc1,/,?,/,28.2µM*,14.1µM*
O=C(OCc1ccccc1)N1CCOCC12CCN(Cc1nccs1)CC2,i,i,?,?,?
COc1ccccc1CCC(=O)N1CCC(Cc2nc(-c3ccc(F)cc3)no2)CC1,i,i,?,?,?
CN(C)Cc1nc(C(=O)N2CCCn3nc(CO)cc3C2)cs1,i,-4.9%,1.6%,2.0%,-3.3%
O=C(NCc1cccnc1Oc1ccc(F)cc1F)c1cc(C2CC2)[nH]n1,i,4.5%,-20.4%,?,8.91µM*
C[C@@H](NC(=O)N1CCOC[C@H]1c1ncc(-c2ccc(Cl)cc2)[nH]1)c1ccccc1,i,-0.6%[88.5 µM],-20.0%[70.6 µM],100µM*,?
O=C(O)c1cccc(-c2n[nH]c3c2CC(=O)N(c2ccccc2)C3)c1,63.1µM*,i,-3.2%[70.6 µM],?,?
COc1ccc2c(c1)CN(Cc1ccccc1)C(=O)CCN2C(C)=O,/,/,/,?,-19.6%
Cc1ccc(-c2nccn3cc(C(=O)N4CCN(CC(C)C)CC4)nc23)cc1,i,i,-12.1%,-16.3%,-10.3%
CN1CCCCCC(O)c2cc(C(=O)N3CCN(Cc4ccccc4)CC3)ccc21 (stereo not given),i,i,-24.0%,?,56.2µM*
COc1ccc(Cl)cc1-c1ccc2c(c1)C(=O)N1CCN(C(=O)C3CCCCC3)C[C@@H]1C(=O)N2,i,3.3%,1.9%,44.7µM*,?
O=C(N[C@@H]1CN(Cc2cc(F)cc(F)c2)C[C@H]1CO)c1ccccc1,i,-1.7%,2.2%,-64.2%,-81.0%
Cc1cc2nc3n(c(=O)c2n1CC(=O)Nc1ccc(F)c(Cl)c1)CCC3,i,2.9%,0.0%,-25.7%,?
O=C(C1CCOC1)N1CC(Oc2cccc(-c3nc(-c4ccccc4)no3)c2)C1 (stereo not given),44.7µM*,-9.7%,-18.6%,?,?
c1ccc(O[C@H]2COCCN(Cc3ccc(-c4ccccc4)cc3)C2)cc1,i,i,-23.5%[70.6 µM],?,-28.7%[172 µM]
O=C(c1cc(C2CC2)nc2c1c(C1CCCN1)nn2-c1ccccc1)N1CCC(F)CC1 (stereo not given),/,4.4%,/,31.6µM*,?
O=C(O)C1CN(C(=O)c2csc(-c3cccs3)n2)CCO1 (stereo not given),i,-3.0%,3.1%,4.8%,i
O=C(NCc1ccc(Cl)cc1)c1cn2cc(-c3ccccc3)sc2n1,/,-7.0%,/,-10.8%,?
Cn1c([C@H]2CCN(Cc3ccc(F)c(F)c3)C2)nc2ccccc21,i,3.6%[88.5 µM],-15.8%[70.6 µM],?,50.1µM*
C=CCOc1cc(C)c2c(c1C)[C@H](O)C([C@H](C)C(=O)NCCOC)CC2 (stereo not given in full),i,4.2%[88.5 µM],7.1%[70.6 µM],0.1%[174 µM],-6.3%[172 µM]
Cc1ccc(CN2CCC3(CC2)CC(C(=O)N2CCOCC2)N(C)C3)s1 (stereo not given),i,0.5%,2.2%,-3.1%,-8.4%
CC(=O)NCCNC[C@@H]1C=C(C)[C@H](Cc2nnc(-c3ccccc3)o2)C[C@H]1C(C)C,i,0.4%[88.5 µM],1.2%[70.6 µM],89.1µM*,56.2µM*
COc1ccc(-c2cc(C(=O)NC3CC3)c3c(C4CCCNC4)noc3n2)cc1 (stereo not given),/,i,/,31.6µM*,31.6µM*
Cc1cc(C(=O)N2CCCCCNC(=O)[C@@H]3CCC[C@@H]32)n(C)n1,i,i,5.5%,-14.0%,2.2%
SMILES,FLuc inh,GPT2 inhibitor,NPR1 antag,3T3 cytotox,HEK cytotox
O=C(CN1CCCCCC1)NCC12CCCC=C1NC(=O)CC2 (stereo not given),i,1.9%,5.5%,-10.8%,2.5%
CN1c2cc(C(=O)Nc3ccc(C#N)cc3)ccc2C(=O)N2CCCCC21 (stereo not given),i,i,-4.6%,35.5µM*,?
COc1ccc(-c2cc(C(=O)Nc3cccc(C(F)(F)F)c3)c3cnn(C)c3n2)cc1,/,/,/,?,35.5µM*
O=C(O)CCC(=O)N1CCC2(CC1)Cc1ccccc1N(C(=O)C1CCCC1)C2,/,i,/,?,-16.9%
COc1cccc(CC(=O)N2CCN(c3cc(-c4ccc(Cl)cc4)[nH]n3)CC2)c1,i,i,?,?,?
FC(F)(F)c1cccc(-c2noc(-c3ccc(NCCN4CCOCC4)nc3)n2)c1,?,i[11.5 µM],11.2µM*,?,11.2µM*
COc1ccc(CCC(=O)N2CC[C@@H]3COCCN(Cc4ccncc4)[C@@H]3C2)cc1,39.8µM*,i,-12.0%,?,-3.7%
COc1ccc(C(=O)Nc2ncc(-c3cccc(N(C)C)c3)c3c2OCC3)cc1,?,i,?,?,100µM*
CNC(=O)[C@@H](c1ccccc1F)N1CCC[C@H]1C(=O)NCCN(C)C,i,1.4%[88.5 µM],1.0%[70.6 µM],-8.6%[174 µM],?
O=C1Nc2ccccc2CC12CCN2Cc1cccc2ccccc12 (stereo not given),i,-3.6%[88.5 µM],-6.6%[70.6 µM],89.1µM*,?
O=C1NC(=NC2CCCC2)C2(CCN(Cc3ccc(F)cc3)C2)N1c1cccnc1 (stereo not given),/,-4.2%,/,22.4µM*,-14.9%
CC1=Nc2cc(C(=O)NCCCN(C)C)ccc2Sc2ccc(F)cc21,i,-13.2%,1.8%,?,50.1µM*
CCCn1cc(S(=O)(=O)N2C[C@H](C3CC3)[C@@H](N)C2)cn1,i,-21.8%,-1.6%,-2.8%,-19.8%
COc1cc(NC(=O)CC2CCCN(c3cn[nH]c(=O)c3)C2)cc(OC)c1 (stereo not given),i,i,1.6%,-20.2%,?
CCOC(=O)c1ccc(O)c(O)c1,/,28.2µM*,/,/,/
O=S(=O)(c1cccnc1)N1CCCCC1CCc1cccs1 (stereo not given),i,i,1.5%,?,?
COc1ccc(CNC(=O)CNC(=O)c2ccc(-c3cnc4ccccc4c3)cc2)cc1OC,/,i,/,-27.7%,?
O=C(NCc1cccc(C(F)(F)F)c1)C1CCCN(Cc2cccc(-c3cccs3)c2)C1 (stereo not given),/,/,/,7.94µM*,?
COc1ccc(-c2cnc3[nH]cc(CC(=O)NCc4cccnc4)c3c2)cn1,?,3.0%[88.5 µM],3.6%[70.6 µM],79.4µM*,?
CN(C)CCNC(=O)c1nc2nc(-c3ccccc3)c(-c3ccc(Cl)cc3)cc2n1C,i,-4.5%[88.5 µM],-3.5%[70.6 µM],25.1µM*,39.8µM*
COc1ccc(NC(=O)N2Cc3[nH]cnc3C[C@H]2c2nc(-c3ccc(F)c(Cl)c3)no2)cc1,?,0.2%,?,31.6µM*,?
Cc1ccc(-c2ccccc2CN2CCN(C(=O)C3CCCC3)CC2)cc1Cl,/,i,/,?,?
O=C1c2c(nc(CNCc3cccc(F)c3)n2Cc2ccccc2)NCCN1Cc1cccc(Cl)c1,i,-2.5%,-23.8%,?,?

# Source: PubChem
